Screening results: PubChem, National Center for Advancing Translational Sciences (NCATS)
Cruzain inh noDet = qHTS Assay for Promiscuous and Specific Inhibitors of Cruzain (without detergent); purified cruzain, Z-FR-AMC fluorescence, no detergent; Potency, µM, without a hit: max response, negative = inhibition, actives largely listed as inhibitors; 200,000 tested, 2.3% active; AID 1476, 2009;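 also: plate controls were enzyme without inhibitor for no effect and buffer without enzyme for full effect; nearly all actives have a fitted effect of over 40% in size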
Target sequence (P25779 123-467 limits assumed): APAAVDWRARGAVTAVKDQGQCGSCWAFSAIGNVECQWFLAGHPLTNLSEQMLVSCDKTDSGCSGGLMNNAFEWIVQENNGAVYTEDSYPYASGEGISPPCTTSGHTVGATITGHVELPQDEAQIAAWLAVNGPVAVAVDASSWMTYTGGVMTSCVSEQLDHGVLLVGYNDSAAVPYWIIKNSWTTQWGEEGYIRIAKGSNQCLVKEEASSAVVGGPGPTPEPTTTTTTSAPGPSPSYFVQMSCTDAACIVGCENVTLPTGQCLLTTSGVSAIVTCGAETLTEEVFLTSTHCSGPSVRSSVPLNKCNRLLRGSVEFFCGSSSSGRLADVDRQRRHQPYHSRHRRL
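Purified cruzain at 1.5 nM, pre-incubated 15 min with compound at room temperature in 100 mM sodium acetate pH 5.5, 5 mM DTT, 0.00005% Triton X-100. Reaction started with 2 uM Z-FR-AMC; AMC fluorescence increase over 60 s gives rate.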
Cruzain inh Det = qHTS Assay for Promiscuous and Specific Inhibitors of Cruzain (with detergent); Cruzipain (Trypanosoma cruzi), P25779; purified cruzain, Z-FR-AMC fluorescence, 0.01% Triton; Potency, µM, without a hit: max response, negative = inhibition, most hits filed as inhibitors; 200,000 tested, 0.43% active; AID 1478, 2009;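 also: plate controls were neutral wells for no effect and buffer without enzyme for full effect; nearly all actives have a fitted effect of over 40% in size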
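Enzyme 1.5 nM, Z-FR-AMC 2 uM, NaOAc 100 mM pH 5.5, DTT 5 mM, Triton X-100 0.01%; 15 min RT compound preincubation; kinetic ex360/em450, 60 s delta.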
Starred values were filed as active, the others as inactive; ? = inconclusive. A selection: hits, their analogues and other compounds. The true share with any hit is near 2.5%. Calls follow the shape of the dose curve; as a rule, active = well fitted curve in the direction sought with a large enough effect; inconclusive = small, poorly fitted or top-dose-only effect, or another doubt; inactive = no such curve, though single readings can be large; an effect the other way counts as inactive or inconclusive. Potency is read from the fitted curve at half-maximal effect.

SMILES	Cruzain inh noDet	Cruzain inh Det
CSc1ccc(CCNC(=O)C2CCCN(S(=O)(=O)N(C)c3ccc(F)cc3)C2)cc1 (stereo not drawn)	14.0%	-4.1%
Cc1cccc(NC(c2nnc(-c3ccccc3)o2)c2ccc(F)cc2Cl)c1C (stereo not drawn)	-3.7%	-2.5%
COc1ccc(NC(=O)Nc2nnc(-c3ccccc3SCc3ccccc3)s2)cc1	10µM*	7.9%
C=CCNc1sc(C(=O)c2ccccc2)c(N)c1-c1nc2ccccc2s1	7.94µM*	-1.4%
Cc1ccc(/C=C/C(=O)Nc2nc(-c3cccs3)ns2)cc1	?	-3.9%
Nc1nnc(-c2ccc(F)cc2)s1	15.8%	-3.4%
N=C(N)SCCc1ccncc1	3.3%	-1.5%
Cc1ccc2nc(NC(=O)c3ccc(S(=O)(=O)N4CCC(C)CC4)cc3)sc2c1	-10.9%	2.6%
O=S(=O)(c1ccc(NC(=S)NCCC(c2ccccc2)c2ccccc2)cc1)N1CCOCC1	25.1µM*	-11.6%
COc1ccc(Br)cc1CNC(=O)c1cc2n(n1)CCCN(Cc1ccc(C)cc1)C2=O	5.4%	-2.8%
C[C@H]1CC2[C@@H]3CCC4=CC(=O)C=C[C@]4(C)[C@@]3(F)[C@@H](O)C[C@]2(C)[C@@]1(O)C(=O)CO (stereo partly drawn)	-1.7%	1.8%
COc1ccccc1N/C(N)=N/c1nc(CSc2ccc(C)cc2)cc(=O)[nH]1	?	2.1%
Cc1ccc2nc(C3CCN(C(=O)NCc4ccccc4)CC3)[nH]c2c1	-2.8%	-0.1%
Clc1ccc(/C=C/c2nc3ccccc3[nH]2)cc1	15.8µM*	-20.4%
COc1cc2c(cc1NC(=O)COC(=O)c1ccc(C(C)(C)C)cc1)oc1ccccc12	12.6µM*	-1.1%
O=S(=O)(c1ccccc1)N1CCC2(CCN(c3ccccc3)CC2)CC1	?	-4.2%
O=C(Nc1nc2ccc(S(=O)(=O)N3CCCC3)cc2s1)c1ccc(F)cc1	-5.3%	-0.3%
O=C(Oc1ccc2c(c1)O/C(=C\c1ccncc1)C2=O)c1ccccc1	6.8%	-21.3%
CCN(CC)S(=O)(=O)c1ccc(-c2nnc(SCc3nnc(-c4ccccc4)o3)o2)cc1	25.1µM*	2.5%
CCOC(=O)c1cc(C)n(CCc2ccccc2)c1C	0.6%	-4.1%
CCOc1ccc(NC(=O)c2oc(=O)c3ccccc3c2-c2ccc(C)cc2)cc1	-9.9%	-0.2%
O=C(Cn1cc(SCc2ccc(C(F)(F)F)cc2)c2ccccc21)N1CCCC1	18.0%	-15.0%
CCOC(=O)c1oc2ccccc2c1NC(=O)COc1ccc(F)cc1	12.6µM*	25.1%
Cc1ccccc1OCC(=O)N(Cc1ccc(N(C)C)cc1)CC1CCCO1 (stereo not drawn)	-0.1%	-5.5%
CCC(=O)NC(=S)Nc1ccc(NC(=O)c2ccc(C)c([N+](=O)[O-])c2)cc1	10µM*	-2.5%
SMILES	Cruzain inh noDet	Cruzain inh Det
CCOC(=O)c1cnn(-c2nc(C)nc3sc4c(c23)CCC4)c1N	?	3.9%
COc1ccc(C(=O)NCC(c2ccc(N(C)C)cc2)N2CCc3ccccc32)cc1 (stereo not drawn)	12.6µM*	?
CN1C(=O)/C(=C/c2cc(N=Nc3ccccc3)ccc2O)SC1=S	15.8µM*	-4.7%
Cc1cc(C(=O)CN2C(=O)NC(c3ccccc3)(c3ccccc3)C2=O)c(C)n1Cc1ccccc1	10µM*	-1.0%
Cc1ccc(OCc2nnc(NC(=O)c3ccco3)s2)cc1	-11.4%	-1.0%
COc1cccc(CNC(=O)c2c(O)nc3ccccn3c2=O)c1	-10.2%	-1.0%
c1ccc(Nc2nc(N3CCOCC3)nc(N3CCOCC3)n2)cc1	-4.7%	-4.6%
Cc1cc(NC(=O)c2cc(-c3ccc(Cl)c(Cl)c3)on2)n(-c2ccccc2)n1	0.5%	-0.3%
Cc1ccc2nc(/C(C#N)=C/c3ccc(-c4ccc(F)cc4F)o3)[nH]c2c1	10µM*	-12.0%
O=C(N/N=C/c1ccccc1Br)c1ccc(CSc2cccc3cccnc23)cc1	10µM*	0.7%
COc1ccc(NS(=O)(=O)c2ccc3nc(COc4ccc5ccccc5c4)[nH]c3c2)cc1	?	5.3%
CC1(C)Cn2c(nnc2-c2ccccc2)S1	6.8%	8.1%
Cc1ccc(NC(=O)Nc2nnc(N3CCCCC3)s2)c(C)c1	16.8%	-2.6%
CCCn1c(SCC(=O)N2N=C3/C(=C/c4ccc(OC)cc4)CCCC3C2c2ccc(OC)cc2)n[nH]c1=O (stereo not drawn)	14.9%	-11.1%
COc1cccc(-c2cc(C(=O)Nc3ccc4c(c3)OCCO4)c3ccccc3n2)c1	?	-7.3%
COC(=O)Cn1c(=NC(=O)c2nc3ccccc3s2)sc2cc(S(C)(=O)=O)ccc21	17.2%	-8.3%
COc1ccc(CC(=O)Nc2cccc(-c3csc(C)n3)c2)cc1	-16.3%	-7.1%
